# The full data set covers some 8,800 targets. This sample favours those with a hit. About 0.5% of all pairs of compound and target were hits. Values without a mark were called inactive.
# Columns and labels:
# Test in all cases: log2 fold change, soluble protein after heating vs DMSO (PISA); higher = thermal stabilisation; K562 lysate, 10 uM; active = over 0.2 and 3.5 SD of the protein, either way, in both replicates (recomputed)
# erlotinib = compound: C#Cc1cccc(Nc2ncnc3cc(OCCOC)c(OCCOC)cc23)c1 [erlotinib]
# In short: (§1)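 Log-two fold change in thermal stability relative to solvent controls is reported from duplicates. For each sample, crude K562 extract from dounce-homogenised pellets in PBS pH 7.4 with 1 mM MgCl2, at 1 mg/mL protein, was treated with 10 μM compound for 30 min. Aliquots heated for 3 min across 48°C-58°C were pooled, brought to 0.5% NP-40 at 4°C and cleared at 21,000xg for 90 min. The supernatant was quantified by TMTpro 16plex LC-MS/MS with channel sums equalised.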
# [1] = compound: C/C(=N\NC(=O)C1=CC(=CC=C1)S(=O)(=O)N2CCOCC2)/C3=C(C=CC(=C3)Cl)O
# In short: as §1
# [2] = compound: C1=CC(=CC=C1C2=NC3=C(N2)C=C(C=C3)C(=O)N)OC4=CC=C(C=C4)Cl
# In short: as §1
# [3] = compound: C1=CC2=C(C=CC(=C2)/C=C\3/C(=O)NC(=NCC4=CC=CS4)S3)N=C1
# In short: as §1
# [4] = compound: C1=CC2=NC=CN=C2C=C1/C=C/3\C(=O)NC(=O)S3
# In short: as §1
# [5] = compound: C1=CC=C(C=C1)C2=NC(=C(N2)C3=CC=NC=C3)C4=CC(=C(C=C4)Cl)O
# In short: as §1
# [6] = compound: C1=CC=C2C(=C1)C3=NNC4=CC=CC(=C43)C2=O
# In short: as §1
# [7] = compound: C1CCN(C1)C(=O)NC2=CC=CC(=C2)NC3=NC=C(C(=N3)NCCC4=CN=CN4)Br
# In short: as §1
# [8] = compound: C1CN(CCC1(CC2=CC=C(C=C2)Cl)N)C3=NC=NC4=C3C=CN4
# In short: as §1
# IRAK-1-4 Inhibitor I = compound: C1COCCN1CCN2C3=CC=CC=C3N=C2NC(=O)C4=CC(=CC=C4)[N+](=O)[O-] [IRAK-1-4 Inhibitor I]
# In short: as §1
# Chain of UniProt P51532 (P51532 whole entry, looked up): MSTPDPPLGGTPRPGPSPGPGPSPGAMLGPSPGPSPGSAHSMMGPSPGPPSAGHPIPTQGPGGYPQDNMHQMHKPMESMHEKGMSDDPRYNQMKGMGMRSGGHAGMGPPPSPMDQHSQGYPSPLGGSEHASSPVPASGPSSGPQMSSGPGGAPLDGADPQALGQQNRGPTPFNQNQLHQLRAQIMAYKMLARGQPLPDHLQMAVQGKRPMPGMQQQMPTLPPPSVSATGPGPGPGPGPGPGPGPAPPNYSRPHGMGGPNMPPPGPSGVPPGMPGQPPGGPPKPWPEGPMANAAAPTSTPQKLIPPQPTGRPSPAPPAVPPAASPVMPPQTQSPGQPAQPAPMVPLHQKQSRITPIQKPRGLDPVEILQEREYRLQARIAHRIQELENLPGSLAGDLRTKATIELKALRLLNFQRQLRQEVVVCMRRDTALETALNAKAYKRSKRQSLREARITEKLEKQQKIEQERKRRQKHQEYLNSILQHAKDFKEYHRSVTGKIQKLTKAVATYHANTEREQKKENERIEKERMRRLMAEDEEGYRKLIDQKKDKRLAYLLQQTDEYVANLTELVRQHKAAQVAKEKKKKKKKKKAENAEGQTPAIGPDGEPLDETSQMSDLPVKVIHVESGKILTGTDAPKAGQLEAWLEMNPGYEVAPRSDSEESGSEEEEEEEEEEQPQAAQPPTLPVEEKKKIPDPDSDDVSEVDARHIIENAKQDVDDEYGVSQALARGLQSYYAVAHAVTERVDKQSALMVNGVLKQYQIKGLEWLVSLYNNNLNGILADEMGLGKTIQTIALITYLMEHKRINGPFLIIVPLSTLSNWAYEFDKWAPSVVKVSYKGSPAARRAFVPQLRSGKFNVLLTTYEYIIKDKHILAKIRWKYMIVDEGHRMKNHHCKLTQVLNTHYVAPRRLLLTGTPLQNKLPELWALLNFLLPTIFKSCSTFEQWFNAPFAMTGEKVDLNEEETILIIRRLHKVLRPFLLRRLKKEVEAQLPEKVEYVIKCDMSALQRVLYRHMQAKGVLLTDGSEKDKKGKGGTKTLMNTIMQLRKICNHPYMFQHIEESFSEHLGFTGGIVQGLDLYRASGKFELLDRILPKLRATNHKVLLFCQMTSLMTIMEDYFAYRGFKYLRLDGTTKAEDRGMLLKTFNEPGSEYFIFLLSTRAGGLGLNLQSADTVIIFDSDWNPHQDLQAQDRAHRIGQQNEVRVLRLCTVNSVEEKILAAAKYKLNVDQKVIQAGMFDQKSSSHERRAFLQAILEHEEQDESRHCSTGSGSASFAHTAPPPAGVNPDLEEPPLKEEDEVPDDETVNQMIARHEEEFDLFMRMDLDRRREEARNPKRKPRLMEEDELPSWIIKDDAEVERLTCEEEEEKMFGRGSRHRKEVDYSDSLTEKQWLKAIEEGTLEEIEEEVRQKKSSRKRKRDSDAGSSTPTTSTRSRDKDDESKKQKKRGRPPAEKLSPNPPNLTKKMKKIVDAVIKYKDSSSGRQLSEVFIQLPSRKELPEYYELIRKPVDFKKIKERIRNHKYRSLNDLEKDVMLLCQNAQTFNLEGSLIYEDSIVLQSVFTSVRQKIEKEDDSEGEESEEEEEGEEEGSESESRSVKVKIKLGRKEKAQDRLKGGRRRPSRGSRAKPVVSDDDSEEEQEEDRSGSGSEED
# Chain of UniProt Q92844 (Q92844 whole entry, looked up): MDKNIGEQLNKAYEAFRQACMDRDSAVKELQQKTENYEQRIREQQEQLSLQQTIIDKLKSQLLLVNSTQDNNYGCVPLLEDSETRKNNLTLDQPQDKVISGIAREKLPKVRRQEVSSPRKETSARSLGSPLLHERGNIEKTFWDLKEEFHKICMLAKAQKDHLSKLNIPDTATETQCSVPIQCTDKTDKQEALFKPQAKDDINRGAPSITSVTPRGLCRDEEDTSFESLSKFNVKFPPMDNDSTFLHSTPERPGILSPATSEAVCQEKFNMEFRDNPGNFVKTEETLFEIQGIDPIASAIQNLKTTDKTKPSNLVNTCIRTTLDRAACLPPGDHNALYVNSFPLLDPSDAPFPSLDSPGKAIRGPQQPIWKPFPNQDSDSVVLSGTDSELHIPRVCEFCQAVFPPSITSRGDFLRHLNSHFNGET
# Chain of UniProt Q9UL54 (Q9UL54 whole entry, looked up): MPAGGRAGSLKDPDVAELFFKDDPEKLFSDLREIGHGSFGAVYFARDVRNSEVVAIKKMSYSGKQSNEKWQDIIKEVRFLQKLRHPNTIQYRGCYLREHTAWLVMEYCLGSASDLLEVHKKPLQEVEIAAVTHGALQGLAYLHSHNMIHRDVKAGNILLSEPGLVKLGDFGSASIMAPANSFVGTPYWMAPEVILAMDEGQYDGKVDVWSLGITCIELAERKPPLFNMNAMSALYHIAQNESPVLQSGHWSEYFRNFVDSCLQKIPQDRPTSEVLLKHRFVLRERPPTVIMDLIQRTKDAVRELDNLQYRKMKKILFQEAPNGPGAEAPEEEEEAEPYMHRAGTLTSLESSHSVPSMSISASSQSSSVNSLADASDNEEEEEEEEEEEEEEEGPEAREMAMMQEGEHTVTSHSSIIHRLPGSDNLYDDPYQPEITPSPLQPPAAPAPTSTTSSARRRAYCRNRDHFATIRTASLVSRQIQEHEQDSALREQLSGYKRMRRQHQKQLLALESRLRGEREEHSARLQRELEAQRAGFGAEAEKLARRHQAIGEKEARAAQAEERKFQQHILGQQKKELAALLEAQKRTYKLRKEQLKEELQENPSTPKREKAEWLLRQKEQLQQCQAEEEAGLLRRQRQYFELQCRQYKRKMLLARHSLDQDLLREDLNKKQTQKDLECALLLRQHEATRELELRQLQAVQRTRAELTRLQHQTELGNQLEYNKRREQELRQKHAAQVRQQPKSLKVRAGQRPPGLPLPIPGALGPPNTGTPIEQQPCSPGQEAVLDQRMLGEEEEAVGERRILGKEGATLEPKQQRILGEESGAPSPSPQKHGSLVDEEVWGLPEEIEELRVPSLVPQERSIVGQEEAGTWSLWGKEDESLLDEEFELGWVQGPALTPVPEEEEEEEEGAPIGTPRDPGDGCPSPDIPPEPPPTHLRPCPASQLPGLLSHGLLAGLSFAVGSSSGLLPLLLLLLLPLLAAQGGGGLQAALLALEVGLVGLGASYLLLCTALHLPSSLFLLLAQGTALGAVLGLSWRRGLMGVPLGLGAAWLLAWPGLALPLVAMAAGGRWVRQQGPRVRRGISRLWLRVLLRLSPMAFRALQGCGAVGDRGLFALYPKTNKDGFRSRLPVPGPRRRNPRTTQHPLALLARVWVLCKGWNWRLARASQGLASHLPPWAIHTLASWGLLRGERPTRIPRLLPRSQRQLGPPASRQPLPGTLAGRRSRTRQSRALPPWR
# Chain of UniProt Q53T94 (Q53T94 whole entry, looked up): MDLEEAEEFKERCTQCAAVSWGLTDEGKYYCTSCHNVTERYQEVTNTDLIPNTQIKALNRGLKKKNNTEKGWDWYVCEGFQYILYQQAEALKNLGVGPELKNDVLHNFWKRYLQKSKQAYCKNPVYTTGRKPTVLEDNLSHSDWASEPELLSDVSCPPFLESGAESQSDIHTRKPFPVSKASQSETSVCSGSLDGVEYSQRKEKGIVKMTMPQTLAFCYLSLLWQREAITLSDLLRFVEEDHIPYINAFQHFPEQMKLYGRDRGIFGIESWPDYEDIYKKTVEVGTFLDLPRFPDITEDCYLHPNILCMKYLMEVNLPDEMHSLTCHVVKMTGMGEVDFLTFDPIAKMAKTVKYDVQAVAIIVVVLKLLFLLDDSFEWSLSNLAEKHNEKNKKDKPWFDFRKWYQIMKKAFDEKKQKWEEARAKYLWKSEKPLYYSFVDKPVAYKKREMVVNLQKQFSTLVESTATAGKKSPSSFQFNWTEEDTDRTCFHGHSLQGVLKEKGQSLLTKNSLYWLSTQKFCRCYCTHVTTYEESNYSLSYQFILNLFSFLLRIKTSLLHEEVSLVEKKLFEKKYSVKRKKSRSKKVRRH
# Chain of UniProt O75182 (O75182 whole entry, looked up): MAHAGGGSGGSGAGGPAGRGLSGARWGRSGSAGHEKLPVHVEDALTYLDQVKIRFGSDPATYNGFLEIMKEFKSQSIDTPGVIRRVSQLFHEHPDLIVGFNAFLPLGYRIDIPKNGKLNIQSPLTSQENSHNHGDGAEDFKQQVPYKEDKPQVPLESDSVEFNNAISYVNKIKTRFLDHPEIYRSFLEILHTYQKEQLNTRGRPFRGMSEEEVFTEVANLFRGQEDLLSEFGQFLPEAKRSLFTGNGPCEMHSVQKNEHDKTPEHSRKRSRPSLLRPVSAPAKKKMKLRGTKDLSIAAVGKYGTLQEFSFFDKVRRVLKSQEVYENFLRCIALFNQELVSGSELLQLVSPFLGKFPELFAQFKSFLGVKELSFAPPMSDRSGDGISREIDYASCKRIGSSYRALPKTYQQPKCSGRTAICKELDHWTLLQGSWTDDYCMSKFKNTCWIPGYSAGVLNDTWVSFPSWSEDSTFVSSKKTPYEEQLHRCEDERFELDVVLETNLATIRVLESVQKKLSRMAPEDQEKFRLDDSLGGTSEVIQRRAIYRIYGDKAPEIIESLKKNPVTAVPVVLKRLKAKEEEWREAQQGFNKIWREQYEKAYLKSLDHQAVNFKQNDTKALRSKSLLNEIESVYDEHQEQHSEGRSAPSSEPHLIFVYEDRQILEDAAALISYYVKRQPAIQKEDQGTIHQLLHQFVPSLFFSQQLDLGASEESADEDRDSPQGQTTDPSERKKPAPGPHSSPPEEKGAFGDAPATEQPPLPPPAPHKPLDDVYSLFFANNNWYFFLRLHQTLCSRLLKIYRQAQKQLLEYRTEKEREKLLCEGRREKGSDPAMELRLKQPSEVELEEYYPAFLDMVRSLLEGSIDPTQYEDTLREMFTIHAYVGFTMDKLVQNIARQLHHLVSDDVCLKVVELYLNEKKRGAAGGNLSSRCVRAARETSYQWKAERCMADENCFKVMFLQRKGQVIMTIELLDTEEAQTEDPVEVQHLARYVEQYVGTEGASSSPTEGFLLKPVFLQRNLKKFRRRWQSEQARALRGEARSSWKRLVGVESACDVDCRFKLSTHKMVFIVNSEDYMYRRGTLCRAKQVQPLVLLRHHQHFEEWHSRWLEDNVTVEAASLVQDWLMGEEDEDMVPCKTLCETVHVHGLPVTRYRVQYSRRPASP
Target,log2 fold change (erlotinib),log2 fold change [1],log2 fold change [2],log2 fold change [3],log2 fold change [4],log2 fold change [5],log2 fold change [6],log2 fold change [7],log2 fold change [8],log2 fold change (IRAK-1-4 Inhibitor I)
SMTN isoform 6 (UniProt P53814),-0.033,0.081,-0.01,0.035,0.006,0.021,0.005,-0.018,0.015,0.058
SFR1 isoform 2 (UniProt Q86XK3),-0.009,-0.019,0.067,0.015,-0.051,0.018,0.025,0.04,0.01,0.001
SSU72 (UniProt Q9NP77),-0.067,0.057,-0.071,-0.064,-0.003,0.07,0.005,0.029,0,0.001
TAF6L (UniProt Q9Y6J9),-0.013,0.174,-0.077,0.005,0.025,0.055,0.055,0.022,-0.104,0.051
SMIM12 (UniProt Q96EX1),0.048,-0.105,-0.024,-0.042,-0.026,0.024,-0.009,0.075,0.008,-0.009
TANK (UniProt Q92844),0,-0.089,-0.015,-0.069,0.003,0.025,0.089,0.082,0,0.028
SLC11A2 isoform 3 (UniProt P49281),-0.005,-0.041,-0.009,-0.013,0,0.011,0.046,-0.004,0.026,0.024
SNRPF (UniProt P62306),-0.029,-0.07,0.081,-0.017,-0.065,0.028,-0.034,-0.018,0.001,0.007
SKP2 (UniProt Q13309),0.06,-0.053,-0.063,0.027,,-0.023,-0.029,-0.027,0.044,-0.002
SPAG1 (UniProt Q07617),,-0.045,,-0.089,1.01 (active),-0.034,-0.063,,,0.042
SLC40A1 (UniProt Q9NP59),0.188,-0.035,0.233,0.042,,-0.052,-0.122,-0.015,0.05,0.048
SNAP23 isoform 2 (UniProt O00161),0.042,-0.019,0.27,-0.006,,-0.071,-0.117,0.104,-0.08,0.057
SLC12A6 isoform 2 (UniProt Q9UHW9),0.013,,0,,,-0.019,,-0.139,-0.049,0.089
TAOK2 (UniProt Q9UL54),,0.006,,-0.034,0.072,-0.031,0.729 (active),0.038,0.058,0.072
SLC41A1 (UniProt Q8IVJ1),0.176,,-0.042,,,0.018,,0.024,-0.014,-0.008
TAF1B (UniProt Q53T94),,-0.283,,-0.123,-0.001,0.024,0.013,0.345,0.123,-0.061
TARDBP (UniProt K7EN94),,0.293,,-0.12,,,-0.12,0.001,-0.19,
SMPD2 (UniProt O60906),-1.38 (active),,-0.551,,,-0.112,,-0.024,0.022,0.065
SLC39A13 (UniProt Q96H72),0.344,,0.063,,,-0.252,,,,-0.025
SMC4 (UniProt C9JJ64),,,,,-0.013,,,,,
SMARCA4 isoform 4 (UniProt P51532),0.052,,0.178,,,0.127,,0.112,-0.076,-0.101

Target,log2 fold change (erlotinib),log2 fold change [1],log2 fold change [2],log2 fold change [3],log2 fold change [4],log2 fold change [5],log2 fold change [6],log2 fold change [7],log2 fold change [8],log2 fold change (IRAK-1-4 Inhibitor I)
SIN3B (UniProt O75182),,-0.167,,-0.018,,,0.046,-0.071,0.132,
SLC25A36 (UniProt Q96CQ1),-0.021,0.024,0.08,-0.129,,0.041,0.027,-0.027,-0.026,0.038
STAR (UniProt P49675),0.207,0.01,-0.192,-0.029,,0.042,-0.058,-0.125,-0.035,-0.031
SNAPC2 (UniProt Q13487),0.131,,0.022,,-0.21,0.087,,,,-0.166
SLCO4A1 (UniProt Q96BD0),,,,,0.08,,,,,
SLC35A3 isoform 2 (UniProt Q9Y2D2),-0.036,0.057,0.077,0.001,,-0.166,-0.006,-0.036,-0.002,0.164
SRC isoform 2 (UniProt P12931),-0.073,,0.028,,0.102,-0.063,,-0.018,-0.069,0.034
SHB (UniProt Q15464),0.003,,0.033,,,-0.014,,,,-0.067
STK17B (UniProt O94768),-0.041,,-0.341,,,-0.022,,,,-0.065
TAF11 (UniProt Q15544),,0.174,,-0.144,,-0.04,0.124,-0.242,0.071,0.051
SZT2 (UniProt Q5T011),0.043,,-0.089,,0.134,-0.013,,-0.004,0.016,0.014
SPA17 (UniProt Q15506),,-0.047,,0.01,-0.033,-0.018,-0.106,-0.076,-0.029,0
STK38L (UniProt Q9Y2H1),-0.001,,-0.163,,,0.113,,-0.027,0.11,0.011
STK26 isoform 3 (UniProt Q9P289),,,,,,,,0.272,-0.045,
STAU1 isoform 3 (UniProt O95793),-0.006,,-0.016,,-0.103,,,,,
SIX5 (UniProt Q8N196),-0.062,,-0.05,,-0.046,-0.034,,,,-0.141
SLC22A18 (UniProt Q96BI1),-0.008,0.043,-0.018,0.049,-0.147,,-0.03,-0.062,0.004,
SNRPD2 (UniProt K7EJB5),-0.076,0,-0.036,-0.106,,-0.12,0.055,0.088,0.037,-0.03
SURF2 (UniProt Q15527),,0.087,,-0.019,0.02,-0.004,0.022,0.051,0.074,0.035
SMIM1 (UniProt B2RUZ4),0.172,,-0.145,,-0.114,0.063,,0.086,-0.016,-0.214

# From the supplement of paper PMC10849652
